Screening results from PubChem.
This is a sample that favours compounds with a hit; in the whole collection about 4.1% have one here.
hgDAF12 agonist: activates the H. glycines DAF-12 receptor ligand-binding domain; activation, % at 6.8 µM; HEK293 GAL4-hgDAF12 UAS-luciferase reporter, agonist luminescence; normalized to butyrate control; hit rate 1.8% among 370,000;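 active = activation above a cutoff set at the mean of all screened compounds plus 3 SD, cut at about 10% in these data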;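 note: 0% = DMSO wells and 100% = sodium butyrate wells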
DAX1 inh-1: NR0B1 (DAX1) inhibition; inhibition, % at 6.75 µM; P51843; hit rate 0.99% among 340,000; HEK293 Gal4-DAX1 luciferase reporter, luminescence;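 active = inhibition above the mean over all tested compounds plus 3 SD, cut at about 4.2% in these data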;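 note: 0% = DAX1-transfected cells with DMSO and 100% = empty-vector control cells with DMSO; inhibition shows as a rise in luminescence from relieved DAX1 repression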
Target sequence (P51843 207-470 limits assumed): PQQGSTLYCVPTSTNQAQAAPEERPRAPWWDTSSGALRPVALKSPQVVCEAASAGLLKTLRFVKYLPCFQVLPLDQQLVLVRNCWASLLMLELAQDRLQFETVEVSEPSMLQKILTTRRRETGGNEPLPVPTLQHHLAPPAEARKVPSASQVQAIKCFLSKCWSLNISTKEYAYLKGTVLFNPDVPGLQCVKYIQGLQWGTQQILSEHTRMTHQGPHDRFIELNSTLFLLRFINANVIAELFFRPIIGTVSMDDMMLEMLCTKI
ssDAF12 agonist: S. stercoralis DAF-12 activation, primary screen; activation, % at 6.8 µM; HEK293 ssDAF-12/GRIP1 lit1-tk-luc reporter, luminescence; % of 3 µM dafachronic acid response; hit rate 1% among 370,000;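 active = activation above the mean over all tested compounds plus 3 SD, cut at about 0.9% in these data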;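 note: 0% = DMSO-only wells and 100% = 3 µM delta7-dafachronic acid wells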
DAX1 inh-2: blocks DAX1 repression of SF-1 activated StAR promoter; hit rate 1.1% among 370,000; HEK293T StAR-luciferase reporter, SF-1/DAX-1 repression relief; inhibition, % at 6.8 µM;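 active = inhibition above the mean over all tested compounds plus 3 SD, cut at about 3.6% in these data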;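 note: 0% = DAX-1 cells with DMSO and 100% = cells lacking DAX-1 with DMSO; higher inhibition means more luminescence from relief of DAX-1 repression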
hcDAF-12 act: H. contortus DAF-12 activation, primary screen; HEK293 hcDAF-12 lit1-tk-luc reporter, luminescence; 0% DMSO, 100% Δ7-dafachronic acid; activation, % at 6.8 µM; hit rate 1.4% among 370,000; AID 652067;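 active = activation above the mean of all tested compounds plus 3 SD, cut at about 5.5% in these data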;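 note: 100% = response to 3 µM Δ7-dafachronic acid high control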
Active calls of the source: *; / = no result shown.

SMILES	hgDAF12 agonist	DAX1 inh-1	ssDAF12 agonist	DAX1 inh-2	hcDAF-12 act
CCCCCCCCN1C(=O)[C@@H](CC(=O)NCC2CCCCC2)C[C@@]2(C(=O)OC)C1=C[C@H](C(C)C)O[C@@H]2C1CC1	4	/	0	1	1
O=C(NCCCN1CCOCC1)C(=O)N/N=C/c1ccc2c(c1)OCO2	-1	4.4*	-1	0	-1
O=C(C[n+]1cc(-c2ccc(F)cc2)n2c1CCC2)c1cccs1	1	6.7*	-1	0	1
CCOc1ccc(NC(=O)CSc2nnc(-c3n[nH]c4c3CCC4)n2N)cc1	4	/	-1	-3	-1
Cc1ccccc1CN1CCCCC(NC(=O)c2ccc3ccccc3c2)C1=O (centres undefined)	-4	/	-1	-2	-5
O=C(O)C1C2C=CC(C2)C1C(=O)N1CCc2ccccc21 (centres undefined)	3	2	0	-1	5.6*
Cc1cc(CNC(=O)Cn2nc(C)c([N+](=O)[O-])c2C)c2ccccc2n1	-2	0	-2	4.3*	-2
Cc1ccc2c(c1)C1CS(=O)(=O)N(Cc3ccccc3)CN1C2 (centres undefined)	4	/	-1	1	-2
COc1ccccc1-c1cc(C(=O)N2CCCC2)no1	9	3	0	3	6.5*
CC(Cc1cccs1)NC(=O)Nc1ccc([N+](=O)[O-])cc1 (centres undefined)	13*	0	1	0	2
COc1ccc(-c2nnc(SCC(=O)NC3CC3)o2)c(OC)c1	2	-1	-1	4.3*	1
COCCCNC(=O)c1nnn2c1nc(N)c1cc(Cl)ccc12	1	/	-1	2	0
CCOc1ccc(C2N(c3cc(Cl)ccc3OC)C(=O)C3CCCN32)cc1OC (centres undefined)	1	5.4*	-2	1	-2
CCCC[C@H]1C2CC(OC(=O)Nc3ccccc3C)C(C2)[C@H]2CCCCN21 (some centres undefined)	6	/	-1	0	-2
COC(C(=O)Nc1ccc(Br)cc1F)c1ccccc1 (centres undefined)	-1	1	-2	-1	-1
CCCN1CC(=O)N2[C@H](C[C@@]3(n4ccc5ccccc54)c4ccccc4N(S(=O)(=O)c4ccccc4)[C@@H]23)C1=O	1	/	-1	0	-1
CCOC(=O)N/N=C/c1c[nH]c2ccccc12	6	4	0	-1	6.2*
O=C(NC1=NCCS1)c1ccccc1	3	1	0	1	-1
O=C(Nc1nc2ccccc2[nH]1)C12CC3CC(CC(C3)C1)C2	9	1	0	1	5.8*
C[C@H]1[C@@H]2C[C@@]3(O[C@H](c4ccc(C(F)(F)F)cc4)N=C3C[C@@H]1c1ccccc1)N(Cc1ccncc1)C2=O	1	/	-1	0	0
COC(=O)CSCc1nc2ccccc2[nH]c1=O	2	0	1	-1	5.6*
Clc1ccc2nc(-c3cccc(Br)c3)c(Cc3ccsc3)n2c1	10	/	0	4	1
CN1C(=O)c2cc(NC(=O)Cc3cccs3)ccc2OC[C@@H]2O[C@@H](CC(=O)N[C@H]3CCN(Cc4ccccc4)C3)CC[C@@H]21	2	/	-1	0	-2
O=C(OCc1cn(Cc2cccc(F)c2F)nn1)N1CCCC1	-1	/	-1	0	0
COc1ccc(C(=O)NCCC2=CCCCC2)cc1OC	4	1	0	2	2
SMILES	hgDAF12 agonist	DAX1 inh-1	ssDAF12 agonist	DAX1 inh-2	hcDAF-12 act
O=C(COc1nncc2ccccc12)Nc1ccc(F)c(F)c1	-3	5.7*	-2	0	0
CC(=O)Nc1cccc(/C(C)=N/NC(=O)c2cc(-c3ccncc3)nc3ccccc23)c1	3	-2	-2	1	0
COc1ccccc1CCn1cnc(-c2ccc(F)cc2)c1CC(C)C	0	/	-2	-2	-3
CCCN1CCN(CCCNC(=O)c2cc3c(=O)n(C)c4ccccc4c3n2C)CC1	0	8.4*	-1	2	1
C=CCOc1c(Br)cc(CNc2ccc(NC(=O)CCC)cc2)cc1OCC	2	-1	0	0	-1
CS(=O)(=O)Nc1ccc(C(=O)NCCSCc2ccccc2)cc1	-1	5.4*	-2	1	-1
CC(C)CNc1ccc2c(c1)OC[C@H](C)NS2(=O)=O	-3	/	-1	0	-1
O=C(Nc1cccnc1Oc1ccc(Cl)cc1)c1cccc2ccccc12	-1	6.0*	-1	0	1
CCN(CC)c1ccc(NC(=O)C2CCCC2)cc1	2	4.6*	-1	0	0
O=C(/C=C/c1cccs1)NNC(=O)c1ccccc1	7	0	0	2	6.0*
CN(C(=O)c1ccccc1OCC(=O)Nc1ccc(Br)cc1)c1ccccc1	4	/	1.0*	-2	-3
COC(=O)C1CCCN(C(=O)C(Cc2ccc3c(c2)OCO3)NC(C)=O)C1 (centres undefined)	1	/	-1	0	0
O=C(O)c1ccc(NC(=O)c2ccccc2NC(=O)c2ccccc2Cl)cc1	-1	4.5*	-1	0	-2
O=C1CCc2cccc(O)c2N1	0	4.9*	-1	-1	0
Cn1c(O)c(N=Nc2ccccc2)c2ccccc21	0	0	1.2*	0	4
Cc1ccc(-c2nc(-c3ccccn3)sc2CC(=O)O)cc1	6	0	-1	0	-1
COc1ccc(C(=O)CSc2nnc(-c3cccnc3)n2-c2ccccc2)cc1	4	/	-2	-1	1
CCOc1ccc(C2N(c3ccc(OC)cc3)C(=O)C3CCCN32)cc1OC (centres undefined)	1	4.8*	-2	0	-1
O=C(NC(=S)NNC(=O)c1cccs1)c1ccccc1	4	1	0	1	4
CCn1c(SCC(=O)N/N=C/c2cccc(Oc3ccccc3)c2)nnc1-c1ccccc1	-2	/	-1	-1	-2
COc1cccc(C(CC2=CCCCC2)NC(=O)C(F)(F)F)c1 (centres undefined)	2	/	-1	0	-1
O=C(O)CCCC(=O)Nc1ccc(OCc2nc3ccccc3s2)cc1	10	0	1	1	4
COC(=O)c1cccc(NC(=O)Nc2ccccc2OC)c1	5	6.5*	-1	0	-1
CC12CC3(C)CC(C)(C1)CC(C(N)=O)(C2)C3	3	5.8*	-2	0	-2
Cn1c(CNc2ccccc2F)nc2ccccc21	11*	/	0	/	5
COc1ccc(C=Nc2cccnc2N)cc1	/	1	/	/	/
Cc1nc2ccc3nc(NC(=O)C4COc5ccccc5O4)sc3c2s1 (centres undefined)	1	0	0	0	-1
Clc1ccc2nc(-c3ccccn3)c(Nc3ccc4c(c3)OCO4)n2c1	13*	-2	-1	1	-1
S=C(Nc1ccccc1)N1CCN(C/C=C/c2ccccc2)CC1	-4	-1	-2	3.6*	-1
